# Assay results taken from PubChem BioAssay AID463173 (ICCB-Longwood Screening Facility, Harvard Medical School, 2010).
# Hit rate of the full screen: of about 52,000 compounds, about 4,300 (8.3%) were called active. Cut-off read from the data, not from the text of the source: active = survival mostly below about 52% (no sharp cut-off); inactive = mostly above about 56%. Many of the other results were omitted from the sample, so actives are more common in it than they were.
# Tested on: DeltatarO mutant
# Assay: growth inhibition of S. aureus wild type versus tarO mutant, primary screen, teichoic acid synthesis inhibitors, RN4220, OD600 (AID 463173)
# Details: OD600, 18 h, hits give low values, screened at 18.75 µg/mL (by protocol)
row,SMILES,survival
1,CCOc1ccc(-c2cccc(NS(=O)(=O)c3ccccc3C(F)(F)F)c2)nn1,91% (inactive)
2,CCc1ccc2c(c1)c(=O)c(S(=O)(=O)c1ccccc1)cn2CC(=O)Nc1ccc(OC)cc1,76% (inactive)
3,CNCC(=O)NC(c1ccccc1)c1ccccc1,97% (inactive)
4,Cc1ccc(C(=O)N2CCC(C(N)=O)CC2)cc1NC(=O)c1nsc2ccccc12,87% (inactive)
5,COCCn1c(C)cc(O)c(C(c2ccccc2)N2CCN(c3ccccc3)CC2)c1=O (stereo unspecified),49% (inactive)
6,CCc1nc(-c2cc(S(=O)(=O)N3CCN(c4ccccc4)CC3)ccc2OC)no1,51% (inactive)
7,CCc1nn2c(-c3ccccc3OC)ccnc2c1-c1ccccc1,0% (active)
8,CN1C(=O)/C(=C/c2cccs2)SC1=S,113% (inactive)
9,Cc1ccc(NC(=O)c2cc(-c3ccc(Br)s3)nc3ccccc23)cc1F,59% (inactive)
10,COc1ccccc1C(=O)N1CCC(c2noc(-c3ccc(S(=O)(=O)N4CCCC4)cc3)n2)CC1,98% (inactive)
11,CC(C)COc1ccc(C(=O)Nc2nnc(S(=O)(=O)N(C)Cc3ccco3)s2)cc1,79% (inactive)
12,O=C(CSc1cn(CC(=O)N2CCOCC2)c2ccccc12)Nc1ccccc1C(F)(F)F,65% (inactive)
13,COc1cc(C2CC(=O)N(c3ccccc3)C3=C2C(=O)OC3)cc(OC)c1OC (stereo unspecified),72% (inactive)
14,COCCNC(=O)Cn1nc(-c2ccc(C)cc2)c2ccccc2c1=O,39% (active)
15,Fc1ccccc1N1CCN(c2ncnc3onc(-c4cccc(Cl)c4)c23)CC1,53% (inactive)
16,COc1ccc(-c2cc3ccc(O)c(CN4CCC(C)CC4)c3oc2=O)cc1,71% (inactive)
17,CCCN(CCC)CCCNC(=O)c1sc2nc3n(c(=O)c2c1C)CCC3,79% (inactive)
18,Cc1ccc(Cl)cc1NC(=O)Cn1c(=O)n(C(C)C)c(=O)c2oc3ccccc3c21,51% (inactive)
19,Cc1ccc(Cn2nnc3c(=O)[nH]c(C4CCN(C(=O)Cc5ccccc5F)CC4)nc32)cc1,69% (inactive)

row,SMILES,survival
1,Cc1ccc(C)c(NC(=O)C(=O)NCC(c2cccnc2)N2CCN(c3ccc(F)cc3)CC2)c1 (stereo unspecified),15% (active)
2,CCn1cc(C(=O)NCC(C)C)c(=O)c2cc(F)c(N3CCN(C(=O)c4ccco4)CC3)cc21,76% (inactive)
3,CCOc1ccccc1N(CC)C(=O)Nc1cn(C)c(=O)c2ccccc12,94% (inactive)
4,CCc1ccc2oc(-c3cc(NC(=O)c4cccs4)ccc3Cl)nc2c1,19% (active)
5,O=C1C2CCCC1C(c1ccc3c(c1)OCO3)NC2c1ccc2c(c1)OCO2 (stereo unspecified),58% (inactive)
6,Cc1ccc(S(=O)(=O)c2nc(-c3cccs3)oc2N2CCC(C)CC2)cc1,8% (active)
7,Cc1nc2ccn(Cc3cccs3)c(=O)c2cc1C(=O)NCc1ccc(Cl)cc1,49% (inactive)
8,CCCNC(=O)C1CCC(Cn2c(=O)c3sccc3n(CC(=O)N3CCC(C)CC3)c2=O)CC1 (stereo unspecified),73% (inactive)
9,CCOC(=O)c1noc2ncnc(N3CCN(c4ccccc4OC)CC3)c12,77% (inactive)
10,CCc1ccc(NC(=O)CC(c2cc(OC)c(OC)c(OC)c2)N2Cc3ccccc3C2=O)cc1 (stereo unspecified),79% (inactive)
11,Cc1ccc(NC(=O)N2CCC(CN3CCCC3)CC2)c(C)c1,80% (inactive)
12,Cn1c(=O)n(C)c2cc(NS(=O)(=O)c3ccc(Cl)cc3)c(NCc3ccccc3)cc21,117% (inactive)
13,O=C(Nc1ccccc1C(F)(F)F)N1CCOc2ccc(Cl)cc21,46% (inactive)
14,CC(=O)Nc1c(C)nn(-c2ccccc2)c1N1CCC(C(=O)NCc2ccc(F)cc2)CC1,-1% (active)
15,CCOC(=O)c1c(C)sc(-c2c(-c3ccc(OC)c(F)c3)[nH]c3c2c(=O)[nH]c(=O)n3C)c1O,117% (inactive)
16,NNc1nc2ccccc2c(=O)n1Cc1ccccc1,100% (inactive)
17,CCCCN1C(=O)c2[nH]nc(-c3ccccc3O)c2C1c1cc(Br)c(O)c(OC)c1 (stereo unspecified),2% (active)
18,COC(=O)c1cc2sccc2n1CC(=O)Nc1ccc(OC)c(OC)c1,86% (inactive)
19,Cc1cc(-c2ccccc2)n2nc(N)nc2n1,99% (inactive)

row,SMILES,survival
1,CCOC(=O)c1sc(N2C(=O)c3oc4ccccc4c(=O)c3C2c2ccc(C(C)(C)C)cc2)nc1C (stereo unspecified),51% (active)
2,O=C(C1CCCN(S(=O)(=O)c2cccs2)C1)N1CCN(c2ccccc2F)CC1 (stereo unspecified),85% (inactive)
3,Cc1ccc(CNC(=O)C2CCCCN2S(=O)(=O)c2ccc(F)cc2)cc1 (stereo unspecified),84% (inactive)
4,Cc1onc(-c2ccccc2Cl)c1C(=O)Oc1ccccc1F,76% (inactive)
5,C=CCc1c(C)[nH]c2c(OC)cccc2c1=S,82% (inactive)
6,CCOc1ccccc1NS(=O)(=O)c1c(C(=O)OC)sc2cccc(F)c12,20% (active)
7,Cc1noc(/C=C/c2cccs2)c1S(=O)(=O)N1CCC(C(=O)Nc2ccc(F)c(Cl)c2)CC1,52% (inactive)
8,COCCNc1nc2c(c(=O)n(C)c(=O)n2C)n1Cc1c(F)cccc1Cl,57% (inactive)
9,CCCOc1ccc(C2c3c(-c4ccccc4O)n[nH]c3C(=O)N2CCCOCC)cc1OCC (stereo unspecified),81% (inactive)
10,COc1cccc(-c2ccnc3c(-c4ccc(F)cc4)c(C)nn23)c1,93% (inactive)
11,O=C(Cn1c(=O)n(Cc2ccco2)c(=O)c2oc3ccccc3c21)Nc1ccc(F)c(Cl)c1,44% (active)
12,COCCc1nn2c(=O)cc(COC(=O)c3ccco3)nc2s1,92% (inactive)
13,CCn1c(CNC(=O)c2ccccc2)n[nH]c1=S,86% (inactive)
14,COc1cccc(-c2cc(C(=O)NCc3ccccc3)no2)c1,45% (active)
15,Cc1ccc2c(c1C)NC(=O)CC2c1ccc(Cl)cc1Cl (stereo unspecified),4% (active)
16,Cc1ccc(COC(=O)c2ccc(-c3nnn(Cc4ccc(C)cc4)n3)cc2)cc1,69% (inactive)
17,Cc1ccc(CN(C(=O)COc2ccc(C(C)C)cc2)C2CCS(=O)(=O)C2)o1 (stereo unspecified),87% (inactive)
18,CCOc1ccc(NC(=O)C2CCN(S(=O)(=O)c3ccc4c(c3)oc(=O)n4C)CC2)cc1,91% (inactive)
